fixLJ activator = activators of Burkholderia fixLJ two-component system, primary screen, B. multivorans, GFP reporter | AID 1918990, 2023 | B. multivorans fixK-promoter GFP reporter, 18 h; active compounds read high | z-score (test concentration not listed) | 29,000 tested, 0.3% active;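 active means replicate mean overnight rise in green fluorescent reporter signal, 3 or more SD over negative controls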
Hits are given with their value; . = inactive. The full list was thinned out, with hits kept by preference.

SMILES	fixLJ activator
CCn1c(CN2CCCC2)nnc1C1CCN(c2ncccc2C#N)CC1	.
O=C(Cn1ncc2c3ccccc3n(Cc3ccc(F)cc3)c2c1=O)NCCC1=CCCCC1	.
O=C1CC(Nc2ncnc3sccc23)CN1Cc1ccccc1Cl (stereo unspecified)	.
Brc1ccc(-n2nc(-c3ccccc3)c3cnc4cc5c(cc4c32)OCO5)cc1	.
Cc1ccc(NC(=O)c2oc3ccccc3c2NC(=O)Cc2ccccc2)cc1	.
COc1ccc(-c2cc(C(=O)Nc3ccc4c(c3)OCO4)no2)cc1	.
CCc1nc(CNC(=O)c2ccc(C#CC(C)(C)O)o2)cs1	.
Cc1cnc(N2CCC(OCc3ccccn3)CC2)nc1N(C)C	.
CCCCN(CCCNC(=O)c1cc(Nc2cccc(SC)c2)nc2ccccc12)Cc1ccccc1	3.2
CNC(=O)CN1CCC(N2CC(COc3ccc(F)cc3)OCC2=O)CC1 (stereo unspecified)	.
O=c1oc2cc(O)ccc2cc1-c1nnc(Nc2ccccc2F)s1	23
O=C(CC1C(=O)N(c2ccccc2)C(=O)N1CCC1=CCCCC1)Nc1ccc(F)cc1 (stereo unspecified)	.
CC(C)c1ccc(/C=C(\C#N)c2nc(-c3cc4ccccc4oc3=O)cs2)cc1	.
CCCCCCc1cc2cc(-c3nnc(-c4ccc(C)cc4)o3)c(=O)oc2cc1O	8.6
COc1ccc(-c2nn(-c3ccccc3)cc2C(=O)Nc2ccccc2OC)cc1	4.6
COc1ccc2c(c1)CCN(C(=O)NCc1cc(C3CC3)on1)C2	.
Cc1nc(CC(=O)N2CCCC(c3[nH]ncc3-c3ccccc3)C2)cs1 (stereo unspecified)	.
Cc1cccc(N2CCC(NC(=O)c3ccc(OCC(=O)N4CCCCC4)cc3)CC2)c1	.
Cc1nc(C)c(C(=O)N2CCC3(CCC(=O)N(Cc4ccccc4)C3)CC2)o1	.
CC(C)(NC(=O)c1cccs1)C(=O)NCc1cnc2cnccn12	.
COc1ccc(NC(=O)c2cc(-c3ccc4c(c3)OCO4)on2)c(OC)c1	.
CCNc1nc(C)c(C(=O)N(C)Cc2nc3ccccc3s2)s1	.
COc1cc(N2CCC(N3CCCC(C(=O)N4CCOCC4)C3)CC2)ncn1 (stereo unspecified)	.
Fc1ccc(NCc2nc3ccccc3n2CCOc2ccccc2Cl)cc1	3.3
CCOc1ccc(OCC)c(S(=O)(=O)N2CCN(c3cccc(C)c3C)CC2)c1	3.4
SMILES	fixLJ activator
O=C(Cc1ccccc1)Nc1c(C(=O)c2ccccc2)oc2ccccc12	3.1
COc1ccc(CN2COc3ccc4c(-c5ccccc5)cc(=O)oc4c3C2)cc1	3.7
CCN(CC)C(=O)CN1CCC(O)[C@]2(CCCN(C(=O)C3CC=CC3)C2)C1 (stereo partly specified)	.
CNC(=O)CC1CCN(c2cc(C)nc3c(C)c(C)nn23)CC1	.
Cc1ccc(S(=O)(=O)c2nc(-c3ccccc3Cl)oc2N2CCCCCC2)cc1	.
Cc1ccc(-c2nn(-c3ccccc3)c3c2cnc2ccccc23)cc1C	.
CCNc1cc(N2CCN(C3CCCCC3)CC2)c2noc3c2c1C(=O)c1ccccc1-3	.
C=CCC(CC=C)(CNC(=O)C(=O)Nc1cc(C)ccc1OC)c1ccc(OC)c(OC)c1	.
CC1(C)SCC(C(=O)N2CCC(CCC(N)=O)CC2)NC1=O (stereo unspecified)	.
COc1ccc2nc(NS(=O)(=O)c3ccc(C)cc3)c(Nc3cc(Cl)ccc3OC)nc2c1	.
O=C1C2=C(Nc3ccccc3SC2c2ccc(C(F)(F)F)cc2)c2ccccc21 (stereo unspecified)	.
Cn1ccnc1-c1ccc(N2CCC(O)(c3cccnc3)CC2)nn1	.
Cc1ccc2nc(Nc3cccc(Cl)c3C)c(-n3nc(C)cc3C)nc2c1	.
COc1cccc(OCc2cc(C(=O)NCCC(C)C)n[nH]2)c1	.
O=C(Cn1ncc2c3ccccc3n(Cc3ccccc3F)c2c1=O)N1CCCCCC1	.
COCc1noc(CNC(=O)N2CCCCC2c2ccc(F)cc2)n1 (stereo unspecified)	.
Cc1noc(C2CCN(C(=O)CSc3ccncc3)C2)n1 (stereo unspecified)	.
COc1ccc(/C=C(/C#N)c2nc(-c3ccc(Br)cc3)cs2)cc1	.
COc1ccc(Nc2cc(C(=O)NCCCN(C)C3CCCCC3)c3ccccc3n2)cc1	.
CC1CCc2noc(NC(=O)c3ccccc3[N+](=O)[O-])c2C1 (stereo unspecified)	3.6
COc1ccc(OC)c(Nc2cc(C(=O)NCc3ccccc3)c3ccccc3n2)c1	4.2
CCc1ccc2ncc3c(-c4ccccc4)nn(-c4ccccc4)c3c2c1	3.3
CCC[C@]1(C(=O)O)CN(S(=O)(=O)c2ccc(C)c(Cl)c2)CCC1O (stereo partly specified)	.
CCn1c(CN(C)C)nnc1C1CCN(C(=O)c2ccc[nH]c2=O)CC1	.
CCCCNc1cc(NC2CCCCC2)c2c3c(onc13)-c1ccccc1C2=O	4.2
SMILES	fixLJ activator
COc1ccccc1CCNC(=O)CCc1c(C)c2cc3c(C)c(C)oc3cc2oc1=O	.
Cc1cc(C)c(Cn2c3ccccc3c3cnn(CC(=O)NC4CCCCCC4)c(=O)c32)c(C)c1	.
Cc1cc(C(=O)NC2CCCN(Cc3cccnc3)C2)on1 (stereo unspecified)	.
COC(=O)c1ccc(NC(=O)CN(CCc2ccccc2)S(=O)(=O)c2ccc(OC)cc2)cc1	.
CCN(CC)c1ccc2cc(-c3nnc(-c4cccc(Cl)c4)o3)c(=O)oc2c1	.
COc1ccc(C2=C(Nc3ccc(C)c(C)c3)c3ccccc3C2=O)cc1	.
COc1cc2c(cc1OC)C1(CCN(C(=O)Cc3ccncc3)CC1)OCC2	.
CCCc1cc(C(=O)NC(c2ccncc2)c2ccc(OC)cc2)no1 (stereo unspecified)	.
Cc1cccc(N2CCN(S(=O)(=O)c3cc(Cl)ccc3Cl)CC2)c1C	.
O=C(NC1CCCN(C(=O)c2ccco2)C1)N1CCc2c(Cl)cccc2C1 (stereo unspecified)	.
Cc1cccnc1NCCNC(=O)CSc1nnc(N)s1	.
O=C1c2ccccc2-c2onc3c(NCCO)cc(NC4CCCCC4)c1c23	.
O=C(Cn1ncc2c3ccccc3n(Cc3cccc(Cl)c3)c2c1=O)NC1CCCCCC1	23
O=C(Nc1cccc2cccnc12)c1ccccc1[N+](=O)[O-]	.

Screens from PubChem BioAssay.
